# Laboratory results taken from article PMC11574364.
# Assays:
# Experiment in all cases: protein domain microarray probed with biotinylated miRNA; Domain array: 20 mM Tris-HCl pH 7.4, 200 mM KCl, 0.2 mM EDTA, 0.05% NP40, 2 ug/ul heparin, overnight 4 C. ORF array: PBS pH 7.0 with RNase inhibitor, 100 ng RNA; high values mean tight binding
# Details in all cases: ssRNA
# RBM8A = RBM8A (Homo sapiens, UniProt Q9Y5S9)
# NOVA1(3) = molecular target: T1, NOVA1(3) (Homo sapiens, UniProt P51513)
# T1 sequence: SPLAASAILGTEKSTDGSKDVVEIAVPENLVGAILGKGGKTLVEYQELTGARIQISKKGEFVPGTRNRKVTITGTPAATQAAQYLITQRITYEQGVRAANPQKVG
# SFRS2 = molecular target: T2, SFRS2 (Homo sapiens, UniProt Q01130)
# T2 sequence: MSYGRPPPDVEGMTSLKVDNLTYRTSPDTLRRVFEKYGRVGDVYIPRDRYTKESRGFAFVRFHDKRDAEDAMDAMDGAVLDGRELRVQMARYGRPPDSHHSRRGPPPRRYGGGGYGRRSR
# KHDRBS3 = molecular target: T3, KHDRBS3 (Homo sapiens, UniProt O75525)
# T3 sequence: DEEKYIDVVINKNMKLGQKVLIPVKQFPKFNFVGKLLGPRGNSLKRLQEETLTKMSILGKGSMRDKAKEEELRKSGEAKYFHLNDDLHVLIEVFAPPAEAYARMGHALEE
# PGC-1 beta = molecular target: T4, PGC-1 beta (Homo sapiens, UniProt Q86YN6)
# T4 sequence: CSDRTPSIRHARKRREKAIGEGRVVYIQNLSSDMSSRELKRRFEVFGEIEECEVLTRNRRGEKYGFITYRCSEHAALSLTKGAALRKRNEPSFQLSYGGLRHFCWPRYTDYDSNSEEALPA
# hnRNP E2(3) = hnRNP E2(3) (Homo sapiens, UniProt Q15366)
# RBM12(1-2) = molecular target: T5, RBM12(1-2) (Homo sapiens, UniProt Q9NTZ6)
# T5 sequence: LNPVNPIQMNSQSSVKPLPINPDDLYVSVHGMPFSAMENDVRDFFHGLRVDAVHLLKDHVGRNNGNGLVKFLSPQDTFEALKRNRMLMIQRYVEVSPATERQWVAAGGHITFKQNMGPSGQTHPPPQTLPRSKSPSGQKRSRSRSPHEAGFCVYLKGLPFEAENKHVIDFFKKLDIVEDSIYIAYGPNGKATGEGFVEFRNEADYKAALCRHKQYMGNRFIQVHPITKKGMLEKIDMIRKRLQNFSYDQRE
# RBMY1F = RBMY1F (Homo sapiens, UniProt Q15415)
# RBM19(5-6) = molecular target: T6, RBM19(5-6) (Homo sapiens, UniProt Q9Y4C8)
# T6 sequence: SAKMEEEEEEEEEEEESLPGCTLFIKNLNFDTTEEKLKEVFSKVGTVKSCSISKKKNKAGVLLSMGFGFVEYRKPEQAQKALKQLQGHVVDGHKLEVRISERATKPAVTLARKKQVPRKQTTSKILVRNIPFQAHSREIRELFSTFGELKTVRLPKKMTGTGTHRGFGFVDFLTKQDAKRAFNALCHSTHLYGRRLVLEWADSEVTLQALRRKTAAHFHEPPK
# SSB = molecular target: T7, SSB (Homo sapiens, UniProt P05455)
# T7 sequence: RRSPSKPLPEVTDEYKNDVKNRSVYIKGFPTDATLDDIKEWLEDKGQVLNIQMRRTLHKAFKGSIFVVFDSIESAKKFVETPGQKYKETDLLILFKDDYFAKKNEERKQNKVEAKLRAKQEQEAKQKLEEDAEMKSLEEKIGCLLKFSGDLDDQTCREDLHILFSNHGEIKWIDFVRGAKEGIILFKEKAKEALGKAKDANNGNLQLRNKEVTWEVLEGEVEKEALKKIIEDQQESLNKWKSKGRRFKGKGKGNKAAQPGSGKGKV
# SAFB2 = SAFB2 (Homo sapiens, UniProt Q14151)
# RBM42 = molecular target: T8, RBM42 (Homo sapiens, UniProt Q9BTD8)
# T8 sequence: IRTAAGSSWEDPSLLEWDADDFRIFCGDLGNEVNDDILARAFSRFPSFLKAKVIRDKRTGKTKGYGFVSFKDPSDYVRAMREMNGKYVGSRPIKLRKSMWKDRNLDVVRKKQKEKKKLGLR
# ROD1(1-2) = ROD1(1-2) (Homo sapiens, UniProt O95758)
# RBM9 = molecular target: T9, RBM9 (Homo sapiens, UniProt O43251)
# T9 sequence: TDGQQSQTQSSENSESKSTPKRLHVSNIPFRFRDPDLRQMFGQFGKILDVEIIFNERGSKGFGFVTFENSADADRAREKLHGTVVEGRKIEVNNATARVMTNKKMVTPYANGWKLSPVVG
# NOVA1(1-2) = molecular target: T10, NOVA1(1-2) (Homo sapiens, UniProt P51513)
# T10 chain: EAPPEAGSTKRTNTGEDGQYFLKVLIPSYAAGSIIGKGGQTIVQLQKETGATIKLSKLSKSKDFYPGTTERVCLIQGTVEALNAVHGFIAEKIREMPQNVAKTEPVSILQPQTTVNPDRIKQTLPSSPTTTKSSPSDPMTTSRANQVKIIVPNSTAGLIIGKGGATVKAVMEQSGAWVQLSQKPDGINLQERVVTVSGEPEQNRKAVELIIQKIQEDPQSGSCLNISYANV
# PGC-1 alpha = molecular target: T11, PGC-1 alpha (Homo sapiens, UniProt Q9UBK2)
# T11 sequence: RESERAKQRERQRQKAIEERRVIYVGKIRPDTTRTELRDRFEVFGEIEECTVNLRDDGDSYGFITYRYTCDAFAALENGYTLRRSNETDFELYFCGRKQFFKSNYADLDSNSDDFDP
# STRBP(2) = molecular target: T12, STRBP(2) (Homo sapiens, UniProt Q96SI9)
# T12 sequence: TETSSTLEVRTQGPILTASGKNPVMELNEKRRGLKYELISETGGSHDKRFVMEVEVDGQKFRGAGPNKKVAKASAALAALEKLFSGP
# RBM28(3-4) = molecular target: T13, RBM28(3-4) (Homo sapiens, UniProt Q9NW13)
# T13 sequence: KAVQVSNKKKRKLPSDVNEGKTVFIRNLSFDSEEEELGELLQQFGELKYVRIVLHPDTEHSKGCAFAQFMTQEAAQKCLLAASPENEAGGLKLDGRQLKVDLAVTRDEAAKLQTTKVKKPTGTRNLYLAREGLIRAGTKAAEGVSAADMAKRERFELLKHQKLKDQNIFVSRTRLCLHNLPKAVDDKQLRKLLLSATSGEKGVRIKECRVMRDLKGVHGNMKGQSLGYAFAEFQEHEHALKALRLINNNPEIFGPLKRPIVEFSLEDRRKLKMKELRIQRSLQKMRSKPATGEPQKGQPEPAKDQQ
# RBM48 = molecular target: T14, RBM48 (Homo sapiens, UniProt Q5RL73)
# T14 sequence: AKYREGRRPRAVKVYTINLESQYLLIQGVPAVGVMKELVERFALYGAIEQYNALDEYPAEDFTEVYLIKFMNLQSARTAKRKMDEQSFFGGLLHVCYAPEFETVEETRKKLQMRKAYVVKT
# Kanadaptin = molecular target: T15, Kanadaptin (Homo sapiens, UniProt Q9BWU0)
# T15 sequence: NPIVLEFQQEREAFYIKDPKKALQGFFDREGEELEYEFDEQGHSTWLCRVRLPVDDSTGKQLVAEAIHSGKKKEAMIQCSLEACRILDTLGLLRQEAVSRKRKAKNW
# Chain of hnRNP E2(3) (Q15366 269-365): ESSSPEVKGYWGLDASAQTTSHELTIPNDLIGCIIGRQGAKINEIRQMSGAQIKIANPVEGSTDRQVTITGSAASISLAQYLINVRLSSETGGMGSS
# Chain of SAFB2 (Q14151 380-500): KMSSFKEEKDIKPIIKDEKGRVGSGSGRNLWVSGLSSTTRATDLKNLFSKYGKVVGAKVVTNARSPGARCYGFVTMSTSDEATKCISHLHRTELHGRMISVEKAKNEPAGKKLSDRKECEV
# Chain of ROD1(1-2) (O95758 40-280): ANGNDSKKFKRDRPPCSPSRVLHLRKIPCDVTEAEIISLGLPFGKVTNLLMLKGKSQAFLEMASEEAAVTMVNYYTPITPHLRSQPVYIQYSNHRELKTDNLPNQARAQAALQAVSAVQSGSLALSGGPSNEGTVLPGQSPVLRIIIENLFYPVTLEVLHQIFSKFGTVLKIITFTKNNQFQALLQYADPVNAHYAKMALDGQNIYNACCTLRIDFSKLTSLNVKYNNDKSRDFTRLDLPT
# Chain of RBMY1F (Q15415 1-110): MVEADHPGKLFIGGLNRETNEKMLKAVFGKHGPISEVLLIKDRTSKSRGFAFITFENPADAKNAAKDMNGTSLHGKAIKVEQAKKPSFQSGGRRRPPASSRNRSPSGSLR
Sequence,binding signal (RBM8A) [fluorescence intensity],binding signal (NOVA1(3)) [fluorescence intensity],binding signal (SFRS2) [fluorescence intensity],binding signal (KHDRBS3) [fluorescence intensity],binding signal (PGC-1 beta) [fluorescence intensity],binding signal (hnRNP E2(3)) [fluorescence intensity],binding signal (RBM12(1-2)) [fluorescence intensity],binding signal (RBMY1F) [fluorescence intensity],binding signal (RBM19(5-6)) [fluorescence intensity],binding signal (SSB) [fluorescence intensity],binding signal (SAFB2) [fluorescence intensity],binding signal (RBM42) [fluorescence intensity],binding signal (ROD1(1-2)) [fluorescence intensity],binding signal (RBM9) [fluorescence intensity],binding signal (NOVA1(1-2)) [fluorescence intensity],binding signal (PGC-1 alpha) [fluorescence intensity],binding signal (STRBP(2)) [fluorescence intensity],binding signal (RBM28(3-4)) [fluorescence intensity],binding signal (RBM48) [fluorescence intensity],binding signal (Kanadaptin) [fluorescence intensity]
UGAGGUAGUAGGUUGUAUAGUU,23.6 ± 8.27,39 ± 1.15,464 ± 35,21.1 ± 1.79,45.6 ± 6.99,23.4 ± 0.594,321 ± 62.5,1000 ± 19,39.6 ± 0.516,76.1 ± 6.81,130 ± 21.8,57.7 ± 4.36,49.2 ± 4.26,693 ± 16.3,27.6 ± 0.799,,,,,
UGAGGUAGUAGGUUGUGUGGUU,492 ± 15.8,202.3 ± 0.523,1219 ± 7.53,28.2 ± 0.368,385 ± 12.8,20.3 ± 0.735,1210 ± 36.7,1478 ± 10.7,318.4 ± 2.5,686 ± 34.9,826.5 ± 2.57,613 ± 9.75,562 ± 23.1,1610 ± 18,134 ± 4.86,72.3 ± 6.39,83.8 ± 5.54,135 ± 19.4,128 ± 27.9,62.8 ± 3.11
CAGUGCAAUGAUGAAAGGGCAU,194 ± 11.7,735.5 ± 6.54,1100 ± 38.7,23.5 ± 3.87,78.9 ± 4.49,21.9 ± 0.262,873 ± 45.6,1404 ± 5.42,110 ± 1.73,324 ± 18.3,298 ± 17.8,187 ± 2.13,116 ± 66.5,1850 ± 25.3,260.9 ± 1.94,52.5 ± 18.4,,25.9 ± 2.84,51.01 ± 0.233,
AGAGGUAGUAGGUUGCAUAGUU,530 ± 30.3,1990 ± 38.5,1507 ± 5.18,26.3 ± 5.34,196 ± 13.5,21.7 ± 1.28,1270 ± 68.8,2241 ± 17.4,122 ± 10.5,587.4 ± 5.08,328.4 ± 1.94,231 ± 13.5,339 ± 66.7,2720 ± 95.4,318 ± 18.7,50.4 ± 6.92,38.5 ± 2.51,54.1 ± 1.09,90.1 ± 12.4,33.9 ± 1.02
UGAGGUAGUAGGUUGUAUGGUU,462 ± 23.2,111 ± 7.91,1110 ± 31.5,22.9 ± 1.58,260 ± 19.3,20.2 ± 0.297,1230 ± 64.3,1430 ± 254,231.1 ± 1.89,770 ± 38.1,488.9 ± 0.622,362 ± 5.61,367 ± 26.4,1940 ± 112,90.1 ± 7.43,61.6 ± 8.6,56.6 ± 5.37,77 ± 4.09,94.7 ± 35.8,47.3 ± 6.22
UAGCUUAUCAGACUGAUGUUGA,,126.9 ± 0.87,480 ± 21.9,,,20.9 ± 1.85,271 ± 62.1,865 ± 36.1,23.1 ± 1.03,22.6 ± 3.15,54.58 ± 0.247,21 ± 0.962,,916 ± 20.1,,,,,,
